Laboratory results reported in the supplement of paper PMC10338343.
± gives the standard deviation.

Tested on: MILI (PIWIL2) piRISC loaded with L1MC piRNA (26 nt)
Assay: pre-steady-state target cleavage rate (min^-1); guide: L1MC piRNA 5'p-UAACUAAAUACUAUGCAAGCUGUAGG; MIWI and MILI are mouse PIWI proteins and EfPiwi is from a freshwater sponge; tags in brackets are library labels; higher = faster piRNA-guided slicing of the target
Settings: auxiliary factor: 500 nM mouse GTSF1
Description: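 Cleave-'n-Seq: a library of target RNAs (target site embedded in constant flanks, ACAGCATTCCGCGTTAGTGATATCCG... 5' flank; DNA-blocked outside the site) at 0.1 nM was incubated with 1 nM active mouse MILI or MIWI piRISC (synthetic 5'-monophosphorylated piRNA guide) with or without 500 nM mouse GTSF1 at 33 °C for 1 min to 16 h. Uncleaved targets were sequenced and normalised to non-target controls, and the pooled three trials were fitted to a burst-and-steady-state model to give the pre-steady-state cleavage rate (min^-1; k3 is constrained to at most 1e-4). Sequence is the target site only; target names encode pairing extent (gX:gY) and contiguous / 1-mismatch / 2-mismatch / bulge geometry. Fits with R² ≤ 0 are excluded.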

| Sequence | pre-steady-state target cleavage rate |
| --- | --- |
| UCCUCCUACAGCAAGCAUAGUAUUUAGUAA | 0.238 ± 0.02 |
| UCCUGGAUGUCCUUGCAUAGUAUUCAGUUA | 0.0755 ± 0.018 |
| UCCUGCUACAGCUUGCAUAGUUAUUAGUUA | 0.0372 ± 0.013 |
| UCCUGCAUGAGCUUGCAUAGUAUUUAGUAA | 0.234 ± 0.024 |
| UCCUGGAUGAGCUUGCAUAGUAUUUAGCUUA | 0.104 ± 0.026 |
| UCCUCCUACAGCUUGGAUAGUUUUUAGUUA | 0.0664 ± 0.0092 |
| UCCUGGAUGUCGAACCAUUGUAUAUAGUUA | < 0.0001 |
| UCCUGGUACAGCUUGCAUUGUUUUUAGUUA | 0.0201 ± 0.0095 |
| UCCUGGAUGUCCUUGCAAAGUAUUUAGUAA | 0.0311 ± 0.0099 |
| UCCUGGAUCAGCUUGCAUAGUAUAAUGUUA | 0.116 ± 0.013 |
| UCCUGGAUGAGCUUGCAUAGUAUUUGAGUUA | 0.307 ± 0.051 |
| UCCUCCUACUCCUUGCAUAGUAUUUAGUUA | 0.261 ± 0.021 |
| UCCUCCUACAGCUUGCAUAGUGAUUUAGUUA | 0.0192 ± 0.0061 |
| UCCUGGAUCAGGAUGCAUAGUAUUUACAAA | 0.0127 ± 0.0048 |
| UCCUGGUACAGCUUGCAUAGAUUUUAGUAA | 0.0172 ± 0.008 |
| UCCUGGAUCAGCUUGCACAGUAUUUAGUUA | 0.157 ± 0.015 |
| UCCUGGAUGUCGAUGCAUAGUUUUUAGUUA | 0.0108 ± 0.0042 |
| UCCUGGAUGUGCUUGCAUAGUUUUUUGUUA | 0.0102 ± 0.0056 |
| UCCUGCUACAGGUUGCAAAGUAUUUAGUUA | 0.143 ± 0.013 |
| UCCUGGAUGUGAUUGCAUAGUAUUUAGUUA | 0.115 ± 0.015 |
| UCCUGCUUCAGCUUGCAUAGUAUAUAGUUA | 0.277 ± 0.025 |
| UCCUCCUACAGCUUGCUUAGUAAUUAGUUA | 0.24 ± 0.015 |
| UCCUCCUACAGCUUGCAAUGUAUUUAGAAA | 0.0725 ± 0.016 |
| UCCUGGAUGUCGAUGCAUAGUAUUUAGUUUA | 0.0871 ± 0.014 |

Same assay, conditions: auxiliary factor: none (no GTSF1)

| Sequence | pre-steady-state target cleavage rate |
| --- | --- |
| UCCUGGAUGUCCUUGCAUAGUAUUCAGUUA | 0.00338 ± 0.0028 |
| UCCUGCUACAGCUUGCAUAGUUAUUAGUUA | 0.00337 ± 0.002 |
| UCCUGCAUGAGCUUGCAUAGUAUUUAGUAA | 0.00554 ± 0.0022 |
| UCCUCCUACAGCUUGGAUAGUUUUUAGUUA | 0.00384 ± 0.0019 |
| UCCUGGUACAGCUUGCAUUGUUUUUAGUUA | 0.00647 ± 0.0034 |
| UCCUGGAUGUCCUUGCAAAGUAUUUAGUAA | 0.00418 ± 0.0019 |
| UCCUGGAUGAGCUUGCAUAGUAUUUGAGUUA | 0.00461 ± 0.0029 |
| UCCUCCUACUCCUUGCAUAGUAUUUAGUUA | 0.0087 ± 0.0018 |
| UCCUCCUACAGCUUGCAUAGUGAUUUAGUUA | 0.00528 ± 0.0024 |
| UCCUGGAUCAGCUUGCACAGUAUUUAGUUA | 0.0116 ± 0.003 |
| UCCUGGAUGUCGAUGCAUAGUUUUUAGUUA | 0.0052 ± 0.002 |
| UCCUGCUACAGGUUGCAAAGUAUUUAGUUA | 0.00965 ± 0.0025 |
| UCCUGGAUGUGAUUGCAUAGUAUUUAGUUA | 0.00851 ± 0.0026 |
| UCCUGCUUCAGCUUGCAUAGUAUAUAGUUA | 0.00438 ± 0.002 |
| UCCUCCUACAGCUUGCUUAGUAAUUAGUUA | 0.00424 ± 0.0021 |
| UCCUGGAUGUCGAUGCAUAGUAUUUAGUUUA | 0.0069 ± 0.0031 |
